Key:
Experiment in all cases: DAPPL (digital affinity profiling via proximity ligation, sequencing); 10 mM Tris-HCl pH 7.5, 50 mM NaCl, 1 mM DTT, 4% glycerol, room temperature, 30 min; GST-TFs on glutathione beads, 16-mer random dsDNA library, 0.1% formaldehyde crosslink after washing; high values mean tight binding
Details in all cases: protein: recombinant; tags: N-terminal GST; dsDNA, one strand shown
ERF = target: T1, ERF (Homo sapiens, UniProt P50548 1-548)
T1 sequence: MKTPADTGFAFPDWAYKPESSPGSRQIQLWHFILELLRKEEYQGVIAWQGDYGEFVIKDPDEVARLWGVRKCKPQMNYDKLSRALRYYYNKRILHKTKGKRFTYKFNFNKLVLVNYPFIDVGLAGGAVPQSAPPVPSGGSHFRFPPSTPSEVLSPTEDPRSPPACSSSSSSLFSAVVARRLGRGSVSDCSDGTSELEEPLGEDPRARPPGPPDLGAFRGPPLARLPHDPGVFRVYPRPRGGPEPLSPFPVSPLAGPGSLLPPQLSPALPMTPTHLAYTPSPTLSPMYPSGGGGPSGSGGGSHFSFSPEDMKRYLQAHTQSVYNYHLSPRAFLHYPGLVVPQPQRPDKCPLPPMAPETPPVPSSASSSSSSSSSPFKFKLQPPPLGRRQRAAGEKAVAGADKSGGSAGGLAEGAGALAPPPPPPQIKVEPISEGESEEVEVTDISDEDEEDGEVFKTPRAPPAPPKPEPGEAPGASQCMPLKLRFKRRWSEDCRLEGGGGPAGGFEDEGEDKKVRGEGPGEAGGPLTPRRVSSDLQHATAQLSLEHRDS
Outline: (§1)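 Human transcription factors fused to GST were expressed in yeast, captured on glutathione beads, given DNA barcodes and pooled with a GST-only negative control. Pools were incubated with 200 nmole of a 16-mer random double-stranded DNA library in Tris/NaCl/DTT/glycerol buffer at room temperature for 30 min. They were then washed, crosslinked with 0.1% formaldehyde, proximity-ligated (BsaI/T4 ligase, 1 h, 37 °C), PCR-amplified and sequenced on an Illumina NextSeq500. Binding signal is each 6-mer's read frequency for a factor divided by its frequency for the GST control.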

ETV3L = target: T2, ETV3L (Homo sapiens, UniProt Q6ZN32 1-361)
T2 sequence: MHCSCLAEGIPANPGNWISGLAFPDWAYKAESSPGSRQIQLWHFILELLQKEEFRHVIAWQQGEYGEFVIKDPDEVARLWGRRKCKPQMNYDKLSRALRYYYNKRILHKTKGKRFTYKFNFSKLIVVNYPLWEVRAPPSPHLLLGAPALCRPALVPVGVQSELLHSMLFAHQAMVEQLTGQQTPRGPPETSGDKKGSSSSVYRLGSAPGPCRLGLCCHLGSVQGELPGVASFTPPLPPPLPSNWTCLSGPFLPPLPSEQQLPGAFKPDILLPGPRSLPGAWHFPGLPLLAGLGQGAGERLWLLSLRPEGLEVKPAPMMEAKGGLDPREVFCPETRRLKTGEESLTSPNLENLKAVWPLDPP
Outline: as §1

ETS2 = target: T3, ETS2 (Homo sapiens, UniProt P15036 1-469)
T3 sequence: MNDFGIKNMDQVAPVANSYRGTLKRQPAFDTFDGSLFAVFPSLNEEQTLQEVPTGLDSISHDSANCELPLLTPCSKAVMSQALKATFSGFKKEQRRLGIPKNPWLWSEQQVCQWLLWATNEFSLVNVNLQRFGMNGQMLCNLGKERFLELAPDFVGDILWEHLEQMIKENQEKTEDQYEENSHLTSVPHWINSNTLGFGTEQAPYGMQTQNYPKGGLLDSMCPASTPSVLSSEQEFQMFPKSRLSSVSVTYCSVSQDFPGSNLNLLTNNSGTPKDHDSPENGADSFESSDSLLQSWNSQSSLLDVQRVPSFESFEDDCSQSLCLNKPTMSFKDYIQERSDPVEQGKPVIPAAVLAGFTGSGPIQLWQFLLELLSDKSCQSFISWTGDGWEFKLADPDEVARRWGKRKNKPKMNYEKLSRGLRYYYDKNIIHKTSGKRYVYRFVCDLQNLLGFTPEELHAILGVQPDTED
Outline: as §1

SPDEF = target: T4, SPDEF (Homo sapiens, UniProt O95238 1-335)
T4 sequence: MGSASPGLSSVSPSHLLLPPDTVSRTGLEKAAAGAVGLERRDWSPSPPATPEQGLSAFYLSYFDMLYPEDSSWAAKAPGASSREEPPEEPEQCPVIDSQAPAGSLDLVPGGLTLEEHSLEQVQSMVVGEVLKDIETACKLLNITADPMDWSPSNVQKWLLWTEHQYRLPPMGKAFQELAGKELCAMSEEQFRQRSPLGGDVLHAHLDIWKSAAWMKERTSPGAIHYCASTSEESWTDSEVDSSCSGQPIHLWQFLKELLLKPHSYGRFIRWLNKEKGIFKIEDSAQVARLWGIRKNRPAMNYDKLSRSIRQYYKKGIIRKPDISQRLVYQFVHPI
Outline: as §1

ETV7 = target: T5, ETV7 (Homo sapiens, UniProt Q9Y603 1-341)
T5 sequence: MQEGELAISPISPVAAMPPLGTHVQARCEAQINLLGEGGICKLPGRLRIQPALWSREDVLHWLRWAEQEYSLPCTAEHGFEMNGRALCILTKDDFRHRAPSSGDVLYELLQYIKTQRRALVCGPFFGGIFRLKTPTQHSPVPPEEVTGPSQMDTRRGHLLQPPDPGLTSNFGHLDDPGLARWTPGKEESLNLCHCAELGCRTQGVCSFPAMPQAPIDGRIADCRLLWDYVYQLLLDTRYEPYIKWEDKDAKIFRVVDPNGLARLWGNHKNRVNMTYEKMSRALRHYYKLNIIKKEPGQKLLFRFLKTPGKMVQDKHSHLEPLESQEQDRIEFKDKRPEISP
Outline: as §1

ELF5 = target: T6, ELF5 (Homo sapiens, UniProt Q9UKW6-2 1-255)
T6 sequence: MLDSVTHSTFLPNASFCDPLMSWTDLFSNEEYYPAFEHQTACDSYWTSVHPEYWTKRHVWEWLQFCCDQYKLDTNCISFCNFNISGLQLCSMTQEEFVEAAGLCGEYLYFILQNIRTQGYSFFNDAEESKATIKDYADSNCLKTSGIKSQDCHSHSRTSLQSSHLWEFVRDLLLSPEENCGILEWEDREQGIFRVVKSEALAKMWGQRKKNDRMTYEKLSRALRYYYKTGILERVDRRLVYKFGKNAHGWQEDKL
Outline: as §1

ETV3 = target: T7, ETV3 (Homo sapiens, UniProt P41162-2 1-143)
T7 sequence: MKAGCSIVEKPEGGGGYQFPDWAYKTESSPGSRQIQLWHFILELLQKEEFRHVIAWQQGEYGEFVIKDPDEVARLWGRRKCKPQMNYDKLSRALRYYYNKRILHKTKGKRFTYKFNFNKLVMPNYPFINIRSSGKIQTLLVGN
Outline: as §1

ETV6 = ETV6 (Homo sapiens, UniProt P41212 1-452)
Chain of ETV6 (P41212 whole entry): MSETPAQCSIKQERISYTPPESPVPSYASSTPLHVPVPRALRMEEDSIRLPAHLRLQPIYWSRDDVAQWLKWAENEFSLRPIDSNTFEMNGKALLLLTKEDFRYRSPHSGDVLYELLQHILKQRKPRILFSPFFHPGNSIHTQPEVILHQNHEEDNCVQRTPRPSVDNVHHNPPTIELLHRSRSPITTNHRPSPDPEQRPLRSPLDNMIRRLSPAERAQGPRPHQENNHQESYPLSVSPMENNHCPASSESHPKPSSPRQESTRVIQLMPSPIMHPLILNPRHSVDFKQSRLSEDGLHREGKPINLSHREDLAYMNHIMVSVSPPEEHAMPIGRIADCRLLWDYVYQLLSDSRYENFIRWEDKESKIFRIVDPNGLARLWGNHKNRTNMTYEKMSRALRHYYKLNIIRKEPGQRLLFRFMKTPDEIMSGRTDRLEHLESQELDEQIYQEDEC
Outline: as §1

| Sequence | binding signal (ERF) | binding signal (ETV3L) | binding signal (ETS2) | binding signal (SPDEF) | binding signal (ETV7) | binding signal (ELF5) | binding signal (ETV3) | binding signal (ETV6) |
| --- | --- | --- | --- | --- | --- | --- | --- | --- |
| CAAATG | 1.25 fold enrichment (6-mer frequency, TF over GST control) | 1.11 fold enrichment (6-mer frequency, TF over GST control) | 1.15 fold enrichment (6-mer frequency, TF over GST control) | 1.19 fold enrichment (6-mer frequency, TF over GST control) | 1.2 fold enrichment (6-mer frequency, TF over GST control) | 1.1 fold enrichment (6-mer frequency, TF over GST control) | 1.13 fold enrichment (6-mer frequency, TF over GST control) | 1.18 fold enrichment (6-mer frequency, TF over GST control) |
| TAACCA | 1.1 fold enrichment (6-mer frequency, TF over GST control) | 1.13 fold enrichment (6-mer frequency, TF over GST control) | 1.12 fold enrichment (6-mer frequency, TF over GST control) | 1.05 fold enrichment (6-mer frequency, TF over GST control) | 1.09 fold enrichment (6-mer frequency, TF over GST control) | 1.09 fold enrichment (6-mer frequency, TF over GST control) | 1.13 fold enrichment (6-mer frequency, TF over GST control) | 1.04 fold enrichment (6-mer frequency, TF over GST control) |
| TATTAG | 1 fold enrichment (6-mer frequency, TF over GST control) | 1.04 fold enrichment (6-mer frequency, TF over GST control) | 1.06 fold enrichment (6-mer frequency, TF over GST control) | 1.06 fold enrichment (6-mer frequency, TF over GST control) | 1.03 fold enrichment (6-mer frequency, TF over GST control) | 1.06 fold enrichment (6-mer frequency, TF over GST control) | 1.05 fold enrichment (6-mer frequency, TF over GST control) | 1.05 fold enrichment (6-mer frequency, TF over GST control) |
| CGAGCA | 1.17 fold enrichment (6-mer frequency, TF over GST control) | 1.13 fold enrichment (6-mer frequency, TF over GST control) | 1.06 fold enrichment (6-mer frequency, TF over GST control) | 1.18 fold enrichment (6-mer frequency, TF over GST control) | 1.06 fold enrichment (6-mer frequency, TF over GST control) | 1.03 fold enrichment (6-mer frequency, TF over GST control) | 1.04 fold enrichment (6-mer frequency, TF over GST control) | 1.06 fold enrichment (6-mer frequency, TF over GST control) |
| TTCGAT | 1.4 fold enrichment (6-mer frequency, TF over GST control) | 1.33 fold enrichment (6-mer frequency, TF over GST control) | 1.33 fold enrichment (6-mer frequency, TF over GST control) | 1.18 fold enrichment (6-mer frequency, TF over GST control) | 1.22 fold enrichment (6-mer frequency, TF over GST control) | 1.2 fold enrichment (6-mer frequency, TF over GST control) | 1.24 fold enrichment (6-mer frequency, TF over GST control) | 1.14 fold enrichment (6-mer frequency, TF over GST control) |
| GGAAAT | 2.42 fold enrichment (6-mer frequency, TF over GST control) | 2.66 fold enrichment (6-mer frequency, TF over GST control) | 2.75 fold enrichment (6-mer frequency, TF over GST control) | 2.56 fold enrichment (6-mer frequency, TF over GST control) | 2.56 fold enrichment (6-mer frequency, TF over GST control) | 3.68 fold enrichment (6-mer frequency, TF over GST control) | 2.88 fold enrichment (6-mer frequency, TF over GST control) | 3.32 fold enrichment (6-mer frequency, TF over GST control) |
| ATGTCA | 1.2 fold enrichment (6-mer frequency, TF over GST control) | 1.2 fold enrichment (6-mer frequency, TF over GST control) | 1.2 fold enrichment (6-mer frequency, TF over GST control) | 1.1 fold enrichment (6-mer frequency, TF over GST control) | 1.02 fold enrichment (6-mer frequency, TF over GST control) | 1.09 fold enrichment (6-mer frequency, TF over GST control) | 1.12 fold enrichment (6-mer frequency, TF over GST control) | 1.11 fold enrichment (6-mer frequency, TF over GST control) |
